Active and inactive are the calls of the source. The calls were made as follows: active = hit-call score of the fitted dose curve at least 0.9, where 1 is the maximum; inactive = score below 0.9.
Tests used:
[1] = read-out: TIMP metallopeptidase inhibitor 2 (TIMP2), TIMP2 (gene 7077); assay: BSK_KF3CT_TIMP2: BioMAP Diversity Plus: KF3CT Assay for TIMP metallopeptidase inhibitor 2 (TIMP2) Biomarker Activity (AID 2283071); details: primary human keratinocytes with fibroblasts; actives raise or lower the signal
How it was run: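 Measurements come from ELISA detection of TIMP-2 at 24 hours in a dosed human keratinocyte and foreskin fibroblast co-culture. DMSO serves as negative control and baseline.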

[2] = read-out: Transforming growth factor beta 1 (TGFb1), TGFB1 (gene 7040); assay: BSK_KF3CT_TGFb1: BioMAP Diversity Plus: KF3CT Assay for Transforming growth factor beta 1 (TGFb1) Biomarker Activity (AID 2283072); details: primary human keratinocytes with fibroblasts; actives raise or lower the signal
How it was run: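 TGF-b1 ELISA on a 24 h dosed co-culture of human keratinocytes and foreskin fibroblasts; cytotoxicity tracked in parallel cultures by SRB staining.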

[3] = read-out: Matrix Metallopeptidase 9 (MMP9), MMP9 (gene 4318); assay: BSK_KF3CT_MMP9: BioMAP Diversity Plus: KF3CT Assay for Matrix Metallopeptidase 9 (MMP9) Biomarker Activity (AID 2283074); details: primary human keratinocytes with fibroblasts; actives raise or lower the signal
How it was run: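 MMP-9 quantified by ELISA after 24 h chemical treatment of primary human skin keratinocyte/fibroblast co-cultures; gain or loss fitted against DMSO, with parallel SRB staining (0.1% SRB, 560 nm) for overt cytotoxicity.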

[4] = read-out: urokinase plasminogen activator (uPA), PLAU (gene 5328); assay: BSK_KF3CT_uPA: BioMAP Diversity Plus: KF3CT Assay for urokinase plasminogen activator (uPA) Biomarker Activity (AID 2283075); details: primary human keratinocytes with fibroblasts; actives raise or lower the signal
How it was run: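 ELISA read-out of uPA 24 h after dosing human skin keratinocytes co-cultured with foreskin fibroblasts. Signal change fitted both ways relative to DMSO; sulforhodamine B on parallel cultures marks overt cytotoxicity.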

CD40, CD40 (gene 958) [5] = assay: BSK_LPS_CD40: BioMAP Diversity Plus: LPS Assay for CD40 Biomarker Activity (AID 2283076); details: primary human HUVEC with PBMC; actives raise or lower the signal
How it was run: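 ELISA readout of CD40 in HUVEC/PBMC co-culture (BSK_LPS system), 24 h post-dosing; bidirectional curve fit, DMSO baseline; parallel SRB total-protein staining for cytotoxicity.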

[6] = read-out: E-selectin (Homo sapiens) (UniProt P16581); assay: BSK_LPS_Eselectin: BioMAP Diversity Plus: LPS Assay for Eselectin Biomarker Activity (AID 2283077); details: primary human HUVEC with PBMC; actives raise or lower the signal
How it was run: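 ELISA readout of E-selectin, 24 h post-dose, HUVEC + PBMC co-culture (LPS system). Gain or loss of signal vs DMSO baseline, bidirectional fit.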

[7] = read-out: Interleukin-8 (IL8), CXCL8 (gene 3576); assay: BSK_LPS_IL8: BioMAP Diversity Plus: LPS Assay for Interleukin-8 (IL8) Biomarker Activity (AID 2283078); details: primary human HUVEC with PBMC; actives raise or lower the signal
How it was run: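 HUVEC + PBMC co-culture, LPS-activated; test chemicals dosed, IL-8 read by ELISA at 24 h. Bidirectional curve fit vs DMSO baseline (gain or loss of signal).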

[8] = BSK_LPS_SRB: Viability Assessment in the BioMAP Diversity Plus: LPS Assay (AID 2283079); details: primary human HUVEC with PBMC;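 also: total protein by sulforhodamine B absorbance as a cytotoxicity measure; measured one day after compound addition; fitted in both directions against DMSO so loss or gain of signal counts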
How it was run: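 HUVEC + PBMC co-culture, LPS-stimulated; compound 24 h. 10% TCA fix, 0.1% SRB stain, A560. Bidirectional fit vs DMSO.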

[9] = read-out: Interleukin-1 alpha (IL1a), IL1A (gene 3552); assay: BSK_LPS_IL1a: BioMAP Diversity Plus: LPS Assay for Interleukin-1 alpha (IL1a) Biomarker Activity (AID 2283080); details: primary human HUVEC with PBMC; actives raise or lower the signal
How it was run: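 HUVEC/PBMC co-culture, LPS system; 24 h after dosing; IL-1a by ELISA; gain or loss of signal fitted bidirectionally vs DMSO baseline.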

[10] = read-out: Monocyte Chemoattractant Protein-1 (MCP1), CCL2 (gene 6347); assay: BSK_LPS_MCP1: BioMAP Diversity Plus: LPS Assay for Monocyte Chemoattractant Protein-1 (MCP1) Biomarker Activity (AID 2283081); details: primary human HUVEC with PBMC; actives raise or lower the signal;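 as to AC50: secreted MCP-1 protein quantified by ELISA in culture supernatant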
How it was run: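 ELISA read-out of MCP-1 after 24 h chemical dosing of a human umbilical vein endothelial cell/peripheral blood mononuclear cell co-culture stimulated with LPS. Gain or loss of signal fitted relative to DMSO controls.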

[11] = BSK_LPS_PGE2: BioMAP Diversity Plus: LPS Assay for Prostaglandin E2 (PGE2) Biomarker Activity (AID 2283082); details: primary human HUVEC with PBMC; actives raise or lower the signal;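 as to AC50: secreted prostaglandin E2 measured by ELISA in LPS-stimulated co-culture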
How it was run: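 Primary human endothelial cells and blood mononuclear cells, co-cultured with LPS, receive test chemical; PGE2 ELISA follows at 24 h, with SRB-stained parallel cultures flagging cytotoxicity.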

[12] = read-out: Macrophage colony-stimulating factor (MCSF), CSF1 (gene 1435); assay: BSK_LPS_MCSF: BioMAP Diversity Plus: LPS Assay for Macrophage colony-stimulating factor (MCSF) Biomarker Activity (AID 2283083); details: primary human HUVEC with PBMC; actives raise or lower the signal
How it was run: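 HUVEC + PBMC co-culture (human primary), 24 h post-dose; M-CSF by ELISA; gain/loss of signal fitted bidirectionally vs DMSO baseline.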

[13] = read-out: Tissue Factor, F3 (gene 2152); assay: BSK_LPS_TissueFactor: BioMAP Diversity Plus: LPS Assay for Tissue Factor Biomarker Activity (AID 2283084); details: primary human HUVEC with PBMC; actives raise or lower the signal
How it was run: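 HUVEC/PBMC co-culture, LPS-activated; CD142 ELISA read 24 h post-dose; bidirectional curve fit vs DMSO negative control.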

[14] = read-out: Tumor necrosis factor (Homo sapiens) (UniProt P01375); assay: BSK_LPS_TNFa: BioMAP Diversity Plus: LPS Assay for Tumour Necrosis Factor alpha (TNFa) Biomarker Activity (AID 2283085); details: primary human HUVEC with PBMC; actives raise or lower the signal;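 as to AC50: TNFa protein level quantified by ELISA in the co-culture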
How it was run: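 ELISA-based TNFa endpoint in a human endothelial–PBMC co-culture sampled 24 h post-exposure. Curves were fitted in both directions using DMSO as baseline of activity.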

[15] = read-out: Vascular cell adhesion molecule 1 (VCAM1), VCAM1 (gene 7412); assay: BSK_LPS_VCAM1: BioMAP Diversity Plus: LPS Assay for Vascular cell adhesion molecule 1 (VCAM1) Biomarker Activity (AID 2283086); details: primary human HUVEC with PBMC; actives raise or lower the signal
How it was run: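 Measured by ELISA: VCAM-1 in LPS-activated HUVEC/PBMC co-cultures 24 h after treatment. Values reflect bidirectional fitting with DMSO as baseline.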

CD38, CD38 (gene 952) = assay: BSK_SAg_CD38: BioMAP Diversity Plus: SAg Assay for CD38 Biomarker Activity (AID 2283087); details: primary human HUVEC with PBMC; actives raise or lower the signal
How it was run: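 Measures CD38 on a human endothelial/PBMC co-culture driven by SEB and TSST-1, 24 h after compound exposure, using ELISA with fluorescence detection; DMSO defines baseline for bidirectional curve fitting.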

CD40, CD40 (gene 958) [16] = assay: BSK_SAg_CD40: BioMAP Diversity Plus: SAg Assay for CD40 Biomarker Activity (AID 2283088); details: primary human HUVEC with PBMC; actives raise or lower the signal
How it was run: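 HUVEC/PBMC co-culture, 24 h post-dose; CD40 by ELISA, fluorescence intensity; bidirectional fit vs DMSO negative control.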

CD69, CD69 (gene 969) = assay: BSK_SAg_CD69: BioMAP Diversity Plus: SAg Assay for CD69 Biomarker Activity (AID 2283089); details: primary human HUVEC with PBMC; actives raise or lower the signal;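 as to AC50: cell surface CD69 protein quantified by ELISA with fluorescence detection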
How it was run: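 HUVEC co-cultured with PBMC were dosed with chemical, and CD69 was measured by ELISA with fluorescence read-out 24 h later. Bidirectional curve fitting used DMSO as negative control and activity baseline.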

[17] = read-out: Monocyte Chemoattractant Protein-1 (MCP1), CCL2 (gene 6347); assay: BSK_SAg_MCP1: BioMAP Diversity Plus: SAg Assay for Monocyte Chemoattractant Protein-1 (MCP1) Biomarker Activity (AID 2283090); details: primary human HUVEC with PBMC; actives raise or lower the signal
How it was run: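 Values derive from bidirectional fitting of ELISA-measured MCP1 against DMSO controls. Readings were taken 24 h after dosing human vascular endothelial cells co-cultured with peripheral blood mononuclear cells under superantigen stimulation.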

[18] = read-out: C-C motif chemokine 2 (Homo sapiens) (UniProt P13500); assay: BSK_KF3CT_MCP1: BioMAP Diversity Plus: KF3CT Assay for Monocyte Chemoattractant Protein 1 (MCP1/CCL2) Biomarker Activity (AID 2283073); details: primary human keratinocytes with fibroblasts; actives raise or lower the signal
How it was run: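 KF3CT skin co-culture (keratinocytes/foreskin fibroblasts), 24 h post-dose; MCP-1 by ELISA; gain/loss of signal fit bidirectionally vs DMSO baseline.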

Measured: AC50

Sequence of E-selectin (Homo sapiens) (P16581 whole entry, looked up): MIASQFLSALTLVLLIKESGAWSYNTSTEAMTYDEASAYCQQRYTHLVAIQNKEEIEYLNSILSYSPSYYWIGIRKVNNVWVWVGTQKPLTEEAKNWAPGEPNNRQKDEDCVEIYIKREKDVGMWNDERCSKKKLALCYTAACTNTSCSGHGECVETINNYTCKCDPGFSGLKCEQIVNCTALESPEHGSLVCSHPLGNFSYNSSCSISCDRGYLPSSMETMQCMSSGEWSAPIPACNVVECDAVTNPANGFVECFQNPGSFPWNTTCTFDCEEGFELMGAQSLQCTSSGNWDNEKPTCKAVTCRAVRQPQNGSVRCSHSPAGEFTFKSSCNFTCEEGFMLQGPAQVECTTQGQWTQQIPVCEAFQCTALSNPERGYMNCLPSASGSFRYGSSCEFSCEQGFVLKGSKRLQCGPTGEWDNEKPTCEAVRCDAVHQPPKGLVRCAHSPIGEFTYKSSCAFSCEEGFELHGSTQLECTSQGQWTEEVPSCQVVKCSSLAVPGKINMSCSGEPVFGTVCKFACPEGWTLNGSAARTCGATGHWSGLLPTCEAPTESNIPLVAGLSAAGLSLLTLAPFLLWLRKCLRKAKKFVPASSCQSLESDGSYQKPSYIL
Sequence of Tumor necrosis factor (Homo sapiens) (P01375 whole entry, looked up): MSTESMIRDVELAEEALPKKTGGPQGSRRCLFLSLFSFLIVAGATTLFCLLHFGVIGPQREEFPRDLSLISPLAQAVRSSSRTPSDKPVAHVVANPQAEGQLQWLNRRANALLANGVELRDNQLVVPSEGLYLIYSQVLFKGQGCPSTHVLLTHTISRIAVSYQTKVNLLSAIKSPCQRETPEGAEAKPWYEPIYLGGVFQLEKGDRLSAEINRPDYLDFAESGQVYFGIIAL

Nc1ccc(Cc2ccc(N)cc2)cc1
active: [11] 8.34 µM
not listed: [18]
inactive: all other assays above

OCCCBr
inactive: all assays above

C=CCc1ccc2c(c1)OCO2
not listed: [13] | [17]
inactive: all other assays above

CC(C)COC(=O)c1ccccc1C(=O)OCC(C)C
active: [11] 9.78 µM | [15] 20 µM | CD69, CD69 (gene 969) 20 µM
not listed: [17] | [18]
inactive: all other assays above

Cc1cc(N=Nc2ccccc2C)ccc1N
active: [1] 20 µM | [2] 28.5 µM | [4] 39.2 µM | [8] 9.83 µM | [11] 3.97 µM | [15] 20 µM | CD38, CD38 (gene 952) 32.4 µM | CD40, CD40 (gene 958) [16] 30.7 µM
not listed: [3] | [13] | [17]
inactive: all other assays above

C[N+](C)(C)CC1CO1 (configuration not stated)
not listed: [3] | [13] | [17]
inactive: all other assays above

CC(C)(O)c1cnn2c(-c3ccc(F)c(-c4c(F)cccc4C#N)c3)cnc2n1
active: [1] 31 µM | [2] 36 µM | [4] 31.9 µM | [7] 3.82 µM | [11] 30.6 µM | [12] 20 µM | [14] 9.68 µM | [15] 20 µM | CD40, CD40 (gene 958) [16] 20 µM
inactive: [18] | CD40, CD40 (gene 958) [5] | [6] | [8] | [9] | [10] | CD38, CD38 (gene 952) | CD69, CD69 (gene 969)

C[C@]12C=CC3=C4CCC(=O)C=C4CC[C@H]3[C@@H]1CC[C@@H]2O
active: CD40, CD40 (gene 958) [5] 20 µM | [6] 4.37 µM | [11] 7.31 µM | [12] 9.08 µM | [15] 10.3 µM | CD38, CD38 (gene 952) 4.63 µM | CD40, CD40 (gene 958) [16] 9.73 µM
inactive: all other assays above

O=C(Oc1ccc(Br)cc1)N1CCN2CCC1CC2
not listed: [13] | [17]
inactive: all other assays above

c1ccc(N=Nc2ccccc2)cc1
not listed: [17] | [18]
inactive: all other assays above

ClCCOCCCl
not listed: [13] | [17]
inactive: all other assays above

CC(C)(C)OOC(=O)c1ccccc1
not listed: CD40, CD40 (gene 958) [16] | [17]
inactive: all other assays above

COc1cc(C=O)cc2c1[C@H](COC(N)=O)[C@]1(OC(C)=O)ON2C[C@H]2[C@@H]1N2C(C)=O
inactive: [11] | [14]
active: [1] 2.26 µM | [2] 2.21 µM | [18] 1.1 µM | [4] 11.4 µM | CD40, CD40 (gene 958) [5] 20 µM | [6] 10.6 µM | [7] 13.3 µM | [8] 6.69 µM | [9] 19.7 µM | [10] 5.86 µM | [12] 3.97 µM | [13] 14.3 µM | [15] 16.7 µM | CD38, CD38 (gene 952) 15.9 µM | CD40, CD40 (gene 958) [16] 18.2 µM | CD69, CD69 (gene 969) 13.2 µM | [17] 5.75 µM

— PubChem BioAssay (EPA / NIEHS)
